# Compounds with a hit are over-represented: about 0.6% of the library has one in this group of screens.
# CatB inh – human cathepsin B inhibitors, primary screen, biochemical, fluorogenic substrate. P07858. purified cathepsin B, fluorescence. inhibition, %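 (tested at 10 µM)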. hit rate 0.1% among 63,000; in the data active = inhibition above about 21%;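 note: 0% = enzyme with no compound and 100% = no enzyme blank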
# CatS block – inhibitors of human cathepsin S, biochemical, compound mixtures. P25774. recombinant cathepsin S, AMC dipeptide fluorescence, pooled mixtures. inhibition, %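 (tested at 5 µM per compound within 10-compound mixtures)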. hit rate 0.06% among 62,000; in the data active = inhibition above about 32%, passing the limit was not always enough; inconclusive = no clear call, values can overlap the other calls;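 note: 0% = enzyme without compound and 100% = blank without enzyme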
# Target sequence (P25774 115-331 limits assumed): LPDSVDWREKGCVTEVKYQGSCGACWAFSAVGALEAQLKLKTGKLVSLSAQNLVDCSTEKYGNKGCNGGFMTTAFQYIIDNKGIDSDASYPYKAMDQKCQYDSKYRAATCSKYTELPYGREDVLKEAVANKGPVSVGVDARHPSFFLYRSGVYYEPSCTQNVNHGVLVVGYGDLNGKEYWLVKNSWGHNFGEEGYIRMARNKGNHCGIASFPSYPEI
# Hsp90 inh – tumor Hsp90 inhibitors, primary screen, cell lysate, fluorescence polarization, NCI-N417 lysate; Heat shock protein HSP 90-alpha (Homo sapiens), P07900; Cy3B-geldanamycin FP displacement; inhibition, % at 30 µM; hit rate 0.35% among 64,000;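 active = inhibition above 50%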;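 note: 0% = tracer plus lysate wells and 100% = tracer alone without lysate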
# CatB mix inh – cathepsin B inhibitors from pooled compounds, primary screen, biochemical, compound mixtures, AMC fluorescence. Purified cathepsin B, AMC dipeptide fluorescence. inhibition, %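 (ten-compound pools at 5 µM per compound and 50 µM total)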. hit rate 0.06% among 62,000; in the data active = inhibition above about 22%, passing the limit was not always enough; inconclusive = no clear call, values can overlap the other calls;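 note: 0% = enzyme without compound and 100% = no enzyme blank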
# CatL inh – inhibitors of human cathepsin L, biochemical. Procathepsin L (Homo sapiens), P07711. purified cathepsin L, fluorogenic substrate, fluorescence. inhibition, %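 (tested at 10 µM)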. hit rate 0.17% among 58,000; in the data active = inhibition above about 45%;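 note: 0% = enzyme with no compound and 100% = no enzyme blank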
# Target sequence (P07711 114-288 limits assumed): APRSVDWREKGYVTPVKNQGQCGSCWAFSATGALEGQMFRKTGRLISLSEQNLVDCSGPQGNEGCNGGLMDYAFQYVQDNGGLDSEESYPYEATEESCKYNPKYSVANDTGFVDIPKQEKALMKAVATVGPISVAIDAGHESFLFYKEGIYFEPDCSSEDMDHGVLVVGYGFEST
# Target sequence (P07711 292-333 limits assumed): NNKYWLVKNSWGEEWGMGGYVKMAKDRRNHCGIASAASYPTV
# An asterisk follows results filed as active; ? = inconclusive; / = no result shown.
SMILES,CatB inh,CatS block,Hsp90 inh,CatB mix inh,CatL inh
C=CCN1CCc2cc(O)c(O)cc2C(c2ccccc2)C1 (stereo not given),/,/,56*,/,/
Cn1cccc1Cc1nnc(SCC(=O)NCC2CCCO2)n1-c1ccc(F)cc1 (stereo not given),1,23,-4,8,46*
CC(C)NC[C@H](O)c1ccc(O)c(O)c1,/,/,32,/,/
C=CCn1c(SCC(N)=O)nnc1-c1ccccc1O,1,22,0,8,-1
CCC(C)NCCNc1cc(OC)cc2cccnc12 (stereo not given),/,/,127*,/,/
Oc1ccc(C2CNCCc3c2cc(O)c(O)c3Cl)cc1 (stereo not given),/,/,75*,/,/
Cc1cnc(C)c(N2CCC(C(=O)NC(C)c3cccs3)CC2)n1 (stereo not given),/,/,2,/,/
CN1CCN(S(=O)(=O)c2ccc(N3CCN(S(=O)(=O)/C=C/c4ccccc4)CC3)nc2)CC1,9,15,1,3,91*
CCC(C)NC(=O)CNC(=O)Cn1c(C)cc2ccccc2c1=O (stereo not given),5,-7,/,1,-11
Nc1nc(Nc2ccccc2)nc2c1ncn2[C@@H]1O[C@H](CO)[C@H](O)C1O (stereo not given in full),/,/,0,/,/
Cc1cccc(C2CN(C)CCc3c2cc(O)c(O)c3Cl)c1 (stereo not given),/,/,69*,/,/
COCCNC(=O)c1cc2c(=O)n(C)c3ccccc3c2n1C,2,10,-5,-2,23
CCn1c(CSc2nnc3ccccn23)nc2cc(C(=O)O)ccc21,3,5,138*,-2,14
O=C(O)/C=C/c1ccc(O)c(O)c1,/,-8,53*,-4,13
COc1ccc(-n2c(Cc3cccn3C)nnc2SCC(=O)NCc2ccc(F)cc2)cc1,7,13,0,3,5
CC(C)Oc1ccc(C2/C(=C(/O)c3ccc(F)cc3)C(=O)C(=O)N2CCCN(C)C)cc1 (stereo not given),6,21,-4,3,-7
CC(C)c1cc(Nc2cccc(O)c2)cc(C(C)C)c1O,-4,2,72*,5,-2
COc1ccc(N(CC(=O)NCC2CCCO2)S(=O)(=O)c2c(C)noc2C)cc1 (stereo not given),32*,2,-1,0,3
CN(C)/C=C1/Sc2ccccc2C1=O,-5,5,/,-7,/
Nc1nonc1N1CCCCC1,3,6,72*,2,4
C=CS(=O)(=O)c1ccc(Oc2ccc(S(=O)(=O)C=C)cc2)cc1,0,39*,-3,5,-3
COc1cc(NC(=O)C=CC(=O)O)c2ncccc2c1,/,/,6,/,/
CC(C)CC(NC(=O)C(CC(C)C)NC(=O)OC(C)(C)C)C(=O)O (stereo not given),0,-4,-1,14,-6
O=S(=O)(c1cccc(-c2nnc(-c3ccc(Br)cc3)o2)c1)N1CCCCCC1,2,-5,/,4,/
O=C(O)c1cc(S(=O)(=O)Nc2ccc3oc(=O)sc3c2)ccc1O,-1,-3,43,2,6
SMILES,CatB inh,CatS block,Hsp90 inh,CatB mix inh,CatL inh
CN(C)CCNC(=O)c1cc2c(=O)n(C)c3ccccc3c2n1C,2,82*,-3,2,17
O=C(O)/C(=C1/OC(=O)c2ccccc21)c1ccccc1,-2,4,-1,2,-2
COc1cc(N=Cc2ccc([N+](=O)[O-])cc2)c2ncccc2c1,/,/,-1,/,/
Cc1ccc(S(=O)(=O)n2nc(OC(=O)c3cccs3)cc2N)cc1,64*,4,3,47*,-7
CSc1cccc(NC(=O)CSc2nc3ccccc3o2)c1,2,1,0,-5,9
Cn1c(=O)c2c(nc(SCC(=O)Nc3ccc(N4CCOCC4)c(Cl)c3)n2C)n(C)c1=O,1,13,3,6,13
Cc1ccc(S(=O)(=O)n2nc(OC(=O)c3ccco3)cc2N)cc1,76*,19,2,59*,12
O=S(=O)(c1ccc(Oc2ccc(S(=O)(=O)N3CCOCC3)cc2)cc1)N1CCOCC1,-2,-3,-3,1,12
CCOC(=O)c1c(NC(=O)c2cc(C3CC3)on2)sc2c1CCCC2,4,0,-4,-6,-6
C=CCn1c(=O)c(C(=O)Nc2nnc(C)s2)c(O)c2ccccc21,1,-2,13,-7,-10
CC(C)CN1C(=O)NC(NC(=O)c2ccco2)(C(F)(F)F)C1=O (stereo not given),1,-2,94*,-6,-11
CC1CCN(S(=O)(=O)c2ccc(Cl)cc2)CC1,0,19,-1,6,12
Cc1cc(C)c2c(n1)sc1c(N3CCN(CCO)CC3)ncnc12,1,-1,-6,5,-5
COc1ccc(N(CC(=O)Nc2cccc(C)c2C)S(=O)(=O)c2c(C)n[nH]c2C)cc1,62*,3,-3,1,12
CCOC(=O)C1=C(C)OC(N)=C(C(=O)OCC)C1c1ccncc1 (stereo not given),0,-9,-3,1,5
COc1ccc(S(=O)(=O)N2CCCN(CC(=O)Nc3ccc4c(c3)OCO4)CC2)cc1,8,18,0,7,2
CCn1cc(C(=O)NCc2ccccn2)c(=O)c2cc(S(=O)(=O)N3CCCCC3)ccc21,2,-1,65*,1,1
COc1cc2c(C#N)c(N3CCN(c4ccccc4OC)CC3)nc(N)c2c(N)n1,0,0,-7,5,-225
COC(=O)C1=C(C)NC(C)=C(C(=O)OCCN(C)Cc2ccccc2)C1c1cccc([N+](=O)[O-])c1 (stereo not given),/,/,0,/,/
C=CCn1c(SCc2nc3ccccc3nc2C)nnc1-c1ccoc1C,9,9,-2,3,17
CCN(CC)CCCNC(=O)c1cc2c(=O)n(C)c3ccccc3c2n1C,2,?,-2,33,-2
CCCCN(CC)CCNC(=O)c1cc2c(=O)n(C)c3ccccc3c2n1C,-1,57*,-4,3,-1
CC1=C(C)CS(=O)N(S(=O)(=O)c2ccc(Cl)cc2)C1 (stereo not given),24*,6,2,32*,/
N#Cc1c(N2CCCC2)nc(N)c2c(N)nc(N3CCCC3)cc12,45*,59*,77*,77*,18
COc1ccccc1CNc1ncnc2c1nnn2Cc1ccccc1,/,/,-1,/,/

# High-throughput results deposited in PubChem by several laboratories.
